According to PubChem BioAssay (NCATS):
Inconclusive results are not listed. Active and inactive are the calls of the source. The call rests on the fitted dose curve; in most records, active means well fitted inhibition curve with a large enough effect; inconclusive means small, poorly fitted or top-dose-only effect; inactive means flat fitted curve, though single readings scatter.

What was measured:
Experiment in all cases: qHTS profiling for inhibitors of Plasmodium falciparum proliferation (AID 504749); further: nearly all actives have a fitted effect of over 60% in size
Conditions in all cases: P. falciparum in erythrocytes, SYBR Green DNA, 72 h; series mostly up to 28.7 µM
CP252 = system: CP252
How it was run: (§1)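 SYBR Green fluorescence (ex 485 nm, em 535 nm) reports parasite DNA after 72 h compound exposure of infected red cells at 0.3% parasitemia, 2.5% hematocrit; signal normalized to 0.29 uM artemisinin and vehicle wells.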

CP256 = system: CP256
How it was run: as §1

CP260 = system: CP260
How it was run: as §1

CP262 = system: CP262
How it was run: as §1

CP265 = system: CP265
How it was run: as §1

CP266 = system: CP266
How it was run: as §1

CP268 = system: CP268
How it was run: as §1

CP269 = system: CP269
How it was run: as §1

CP286 = system: CP286
How it was run: as §1

CP291 = system: CP291
How it was run: as §1

CP297 = system: CP297
How it was run: as §1

CP305 = system: CP305
How it was run: as §1

CP315 = system: CP315
How it was run: as §1

CP325 = system: CP325
How it was run: as §1

CP329 = system: CP329
How it was run: as §1

CP335 = system: CP335
How it was run: as §1

DIV14 = system: DIV14
How it was run: as §1

DIV17 = system: DIV17
How it was run: as §1

DIV30 = system: DIV30
How it was run: as §1

Dd2 = system: Dd2
How it was run: as §1

ECU = system: ECU
How it was run: as §1

FAB9 = system: FAB9
How it was run: as §1

HB3 = system: HB3
How it was run: as §1

ICS = system: ICS
How it was run: as §1

JCK = system: JCK
How it was run: as §1

N140 = system: N140
How it was run: as §1

P93_24 = system: P93_24
How it was run: as §1

P94_40 = system: P94_40
How it was run: as §1

PAD = system: PAD
How it was run: as §1

PC15 = system: PC15
How it was run: as §1

PC26 = system: PC26
How it was run: as §1

PC49 = system: PC49
How it was run: as §1

SC27B = system: SC27B
How it was run: as §1

TAB109 = system: TAB109
How it was run: as §1

TAB113 = system: TAB113
How it was run: as §1

TAB165 = system: TAB165
How it was run: as §1

W2 = system: W2
How it was run: as §1

Measured: Potency

COc1cccc2c1C(=O)c1c(O)c3c(c(O)c1C2=O)C[C@](O)(C(=O)CO)C[C@@H]3O[C@H]1C[C@H](N)[C@@H](O)[C@H](C)O1
inactive: all assays above
